Screening results: PubChem, several laboratories
ugtP null kill = compounds lethal to S. aureus RN4220 ugtP deletion mutant | OD600 growth, 16 h | growth inhibition, % (no concentration beside the values) | 330,000 tested, 0.54% active | AID 1259309; in the data active = growth inhibition above about 68%
BJeLR lethal = kills HRASV12-expressing BJeLR cells; BJeLR (HRASV12) viability, CellTiter-Glo ATP luminescence, 48 h; 300,000 tested, 0.17% active; inhibition, % (test concentration not listed); AID 1554; in the data active = inhibition above about 50%
Mtb hypoxia rep = Mtb hypoxia fluorescent reporter inhibition | 300,000 tested, 0.1% active | M. tuberculosis hypoxia-regulated fluorescent reporter, fluorescence | fluorescence inhibition, % (no concentration beside the values); in the data active = fluorescence inhibition mostly above about 23%, no sharp cut-off; inactive = mostly below about 17%
RecA intein inh = inhibitors of M. tuberculosis RecA intein splicing; P9WHJ3; cell-free RecA intein splicing, fluorescence; inhibition, % (concentration not given with the values); 290,000 tested, 0.75% active; in the data active = inhibition above about 30%
Target sequence (P9WHJ3 whole entry, looked up): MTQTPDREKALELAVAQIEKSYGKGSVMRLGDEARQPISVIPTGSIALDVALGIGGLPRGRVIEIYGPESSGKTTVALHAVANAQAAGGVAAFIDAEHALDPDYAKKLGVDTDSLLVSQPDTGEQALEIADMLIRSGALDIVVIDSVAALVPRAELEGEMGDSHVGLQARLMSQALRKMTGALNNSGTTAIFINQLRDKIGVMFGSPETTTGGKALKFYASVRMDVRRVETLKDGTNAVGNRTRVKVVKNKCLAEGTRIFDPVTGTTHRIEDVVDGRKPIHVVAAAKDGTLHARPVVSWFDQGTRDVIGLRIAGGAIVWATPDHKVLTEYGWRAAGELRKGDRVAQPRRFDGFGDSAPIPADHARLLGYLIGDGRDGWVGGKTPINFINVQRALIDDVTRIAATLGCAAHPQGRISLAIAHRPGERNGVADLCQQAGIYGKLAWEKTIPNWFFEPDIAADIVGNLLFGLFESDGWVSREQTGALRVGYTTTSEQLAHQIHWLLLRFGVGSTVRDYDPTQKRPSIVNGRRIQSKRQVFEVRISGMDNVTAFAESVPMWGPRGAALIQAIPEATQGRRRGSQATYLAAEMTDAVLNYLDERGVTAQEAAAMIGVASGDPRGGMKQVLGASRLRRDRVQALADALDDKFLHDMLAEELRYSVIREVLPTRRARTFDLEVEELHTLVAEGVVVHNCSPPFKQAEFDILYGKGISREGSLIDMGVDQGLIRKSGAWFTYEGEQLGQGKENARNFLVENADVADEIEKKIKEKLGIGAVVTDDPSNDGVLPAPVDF
Sa RN4220 lethal = kills Staphylococcus aureus RN4220. S. aureus RN4220 growth, OD600, 16 h. inhibition, % (concentration not given with the values). 330,000 tested, 0.33% active. AID 1259311; in the data active = inhibition above about 85%
CCHFV vOTU inh = blocks the CCHF virus ovarian tumor domain protease. CCHFV vOTU protease, Pep-AMC fluorescence. inhibition, % at 11.5 µM. 370,000 tested, 0.55% active. AID 651958; in the data active = inhibition above about 30%
A number is an active result; – = inactive; · = not tested or not shown. Most compounds without a hit are left out; they make up all but 1.6% or so of the library.

SMILES	ugtP null kill	BJeLR lethal	Mtb hypoxia rep	RecA intein inh	Sa RN4220 lethal	CCHFV vOTU inh
O=C(NN=Cc1cc([N+](=O)[O-])ccc1O)C1CCCCC1	85.6	·	–	·	94.7	·
O=C(Nc1sc2c(c1C(=O)O)CCCCC2)c1ccco1	–	–	–	–	–	–
CCCCCCCCCC(=O)NNC(=O)c1c(O)c2ccccc2n(CCC)c1=O	90.2	–	–	–	–	–
Cc1ccc2cc(N)ccc2n1	–	·	–	·	–	–
CC(=O)OC1CC2C(C)=CC3OC(=O)C(C)C3CC2[C@]1(C)O (some centres not stated)	–	·	–	·	–	·
NC(Cc1ccc(Cl)cc1Cl)=NOC(=O)Cc1ccc(Cl)cc1	–	·	–	·	–	·
Cc1ccc(-n2nnnc2-c2ccccc2)cc1	–	–	–	–	–	–
O=C(Nc1ccccc1)C1=CC(c2coc3ccccc3c2=O)CC(OCCCCO)O1 (configuration not stated)	–	·	–	·	–	·
CCCCCCCCCCCCCCCC[n+]1ccc(/C=N/O)cc1	·	·	·	·	·	56
COc1ccc(-c2noc(-c3ccccc3F)n2)cc1	–	–	–	–	–	–
Cc1cc(C)n(-c2nc(-c3cccc(Cl)c3)cs2)n1	88	–	·	–	–	–
CC(C)(C)OC(=O)NCCCCC(C(=O)N1CCN(C(=O)OC(C)(C)C)CC1)n1cc(C(CO)NC(=O)OC(C)(C)C)nn1 (configuration not stated)	–	·	–	·	–	·
CCC(C)(O)C(=O)NC1CCCN1C(=O)C=Cc1ccccc1 (configuration not stated)	–	·	–	·	–	·
O=C(Nc1ccc(F)cc1)Nc1cnccn1	–	–	–	–	–	–
O=C1C2C3CCC(C3)C2C(=O)N1c1ccc(OS(=O)(=O)c2ccccc2)cc1 (configuration not stated)	–	–	–	–	–	–
Cc1nc2ccccn2c1C(=O)NN=Cc1ccc([N+](=O)[O-])o1	–	·	–	·	98	·
COC(=O)CCC(=O)OC1(C)C(=O)C2=CN(CCCCO)C(c3ccc(OC)cc3)=CC2=C(Br)C1=O (configuration not stated)	·	–	·	48	·	·
Cc1cccc(OCC(=O)Nc2ccc(C(=O)NCc3cccnc3)cc2)c1	·	55	·	–	·	·
O=C(Nc1nc(NC(=O)c2ccco2)n(-c2ccccc2)n1)c1ccccc1	–	–	–	–	92	–
CC(=O)Nc1ccc(C(=O)Nc2ccc(S(=O)(=O)N3CCCCC3)cc2)cc1	–	–	–	–	–	–
CCN1C(=O)/C(=c2\o/c(=C3\C=Cc4ccccc4N3CC)c(=O)n2CC)SC1=S	·	–	·	–	·	–
CCc1c2c(nc3ccc(OC(=O)N4CCC(N5CCCCC5)CC4)cc13)-c1cc3c(c(=O)n1C2)COC(=O)[C@]3(O)CC	–	56	–	–	–	–
COc1cc(C=NNC(=O)c2nnn(-c3nonc3N)c2C(C)C)ccc1OCc1ccccc1	–	·	–	·	–	·
COC(=O)CSc1nc2sc3c(c2c(=O)n1-c1ccc(OC)cc1)CCN(C)C3	–	–	–	–	–	–
N#Cc1ccc(OCC(=O)N2CCN(S(=O)(=O)c3ccc(Cl)s3)CC2)cc1	–	·	27	·	–	–
SMILES	ugtP null kill	BJeLR lethal	Mtb hypoxia rep	RecA intein inh	Sa RN4220 lethal	CCHFV vOTU inh
O=C(NCCc1ccccc1)c1cc(-c2ccccc2)c(N2CCOCC2)s1	–	–	·	–	–	–
O=C(Nc1nnc(-c2ccc3c(c2)CCCC3)o1)c1ccc(Cl)cc1Cl	100	–	–	–	99	–
O=c1c2ccccc2cnn1-c1nc2ccccc2[nH]1	–	82	–	–	–	–
Nc1ccccc1O	–	·	–	·	–	·
CC(=NNC(=O)c1ccccc1C)c1cccc([N+](=O)[O-])c1	–	·	–	·	–	·
CCCCCCCCCCC(=O)NNC(=O)c1c(O)c2ccccc2n(CC)c1=O	98.8	–	–	–	96.9	·
NS(=O)(=O)c1ccc(N2N=C(c3ccc(Br)cc3)CC2c2ccc(F)cc2)cc1 (configuration not stated)	–	–	–	–	98	–
COC(=O)c1ccc(Oc2ccc(C(C)(C)C)cc2)c([N+](=O)[O-])c1	95	–	–	–	–	–
Cc1cc(-c2ccccc2)nc(NN=Cc2ccc(N(C)C)cc2)n1	–	·	–	·	–	·
CCN1C(=O)C2C(c3ccc(-c4ccc(OC)cc4)cc3)N[C@@](CC(C)C)(C(=O)OC)C2C1=O (some centres not stated)	–	·	–	·	–	·
CCCCC1COCCS(=O)(=O)N1Cc1cccc(F)c1 (configuration not stated)	–	·	–	·	–	·
COc1ccc(-c2nn(-c3ccccc3)cc2C(=O)NN=Cc2ccc([N+](=O)[O-])o2)cc1	100	·	–	·	97	·
O=[N+]([O-])c1ccc(O)c(C=NNC(=S)Nc2ccc(Cl)cc2Cl)c1	99.8	·	–	·	–	·
Cn1cnc([N+](=O)[O-])c1Oc1ccc2ccccc2c1	–	–	–	36.3	–	–
CCCCCCCCCCCCCCCC[n+]1cccc(C(=O)N(CC)CC)c1	100	–	–	–	100	–
CC(C)C(NS(=O)(=O)c1ccccc1)C(=O)OCC(=O)NC(=O)c1cccn1C (configuration not stated)	–	·	–	·	–	·
CC(=O)Nc1ccccc1NC(=O)CC(C)=NNC(=O)C(=O)N1CCCCC1	–	·	–	·	–	·
O=C(OCC(=O)c1ccc(Cl)s1)c1cncc(Br)c1	–	·	29	·	–	–
Cc1ccc(OC(=O)C2c3ccccc3Oc3ccccc32)cc1C	90	–	–	–	–	–
Oc1ccc(C=NNc2ncnc3c2ncn3Cc2ccccc2)cc1O	–	·	–	·	–	·
COc1ccc(-c2cc(N)n(S(=O)(=O)c3c(F)c(F)c(F)c(F)c3F)n2)cc1OC	95	–	–	97	98	–
O=C(CCCN1C(=O)/C(=C/c2cccs2)SC1=S)Nc1ccccc1O	–	–	–	–	–	–
COC(=O)C1=C(c2ccc(F)cc2F)CC2CCC1N2C(=O)NCCOc1ccccc1Cl (configuration not stated)	–	·	–	·	–	·
O=C(C1=CC(C2CCCCC2)CC(OCCCCO)O1)N1CCN(Cc2ccccc2)CC1 (configuration not stated)	–	·	–	·	–	·
O=C1c2cc(Cl)ccc2-c2c(O)cc(Cl)cc21	100	·	–	·	100	–
Cn1nnnc1Sc1ncnc2scc(-c3ccc(F)cc3)c12	–	–	–	32	–	–
Cc1ccc(CSc2ncnc3c2cnn3Cc2ccccc2)cc1	90	–	–	–	–	–
CNC(CC(C)C)C(=O)NC1C(=O)NC(CC(N)=O)C(=O)NC2C(=O)NC3C(=O)NC(C(=O)NC(C(=O)O)c4cc(O)cc(O)c4-c4cc3ccc4O)C(O)c3ccc(c(Cl)c3)Oc3cc2cc(c3OC2OC(CO)C(O)C(O)C2OC2C[C@](C)(N)C(O)C(C)O2)Oc2ccc(cc2Cl)C1O (some centres not stated)	99.9	·	·	·	100.7	–
CCN1/C(=C/c2ccc3ccccc3[n+]2CC)C=Cc2ccccc21	·	62.5	·	–	·	–
